Source: PubChem BioAssay (National Center for Advancing Translational Sciences (NCATS))
The list is not random: actives were taken first. Their share in the collection is about 1.3%.
PTAP TSG101 blk: qHTS Assay for Iinhibitors of HIV-1 Budding by Blocking the Interaction of PTAP/TSG101; 340,000 tested, under 10 active; Potency, µM (titrated, usually from 115 µM), actives largely listed as inhibitors; Fluorescence polarization, FITC-PTAP peptide / Tsg101 binding; active means well fitted inhibition curve with a large enough effect in the main read-out, with a control signal flat, not every such curve was filed as active; inconclusive means small, poorly fitted or top-dose-only effect, or effect the other way, or a change in a side signal; inactive means no such curve, though single readings can be large or run the other way
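Tsg101 binding domain (10 uM final) was mixed with compound and a FITC-labeled PTAP peptide (50 nM final) in HEPES pH 7.5 buffer with NaCl, Tween 20, EDTA and TCEP; fluorescence polarization was read after 20 min at r.t.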
TRPML1 agonist: qHTS for Agonists of the Human Mucolipin Transient Receptor Potential 1 (TRPML1); Mucolipin-1 (Homo sapiens), Q9GZU1; TRPML1-expressing cells, Ca2+ dye fluorescence, FDSS; activation, % (no concentration beside the values); 0.12% of 410,000 active; AID 624414, 2012; in the data active means activation above about 50%; inconclusive means mostly about 30% to 49%
Target sequence (Q9GZU1 whole entry, looked up): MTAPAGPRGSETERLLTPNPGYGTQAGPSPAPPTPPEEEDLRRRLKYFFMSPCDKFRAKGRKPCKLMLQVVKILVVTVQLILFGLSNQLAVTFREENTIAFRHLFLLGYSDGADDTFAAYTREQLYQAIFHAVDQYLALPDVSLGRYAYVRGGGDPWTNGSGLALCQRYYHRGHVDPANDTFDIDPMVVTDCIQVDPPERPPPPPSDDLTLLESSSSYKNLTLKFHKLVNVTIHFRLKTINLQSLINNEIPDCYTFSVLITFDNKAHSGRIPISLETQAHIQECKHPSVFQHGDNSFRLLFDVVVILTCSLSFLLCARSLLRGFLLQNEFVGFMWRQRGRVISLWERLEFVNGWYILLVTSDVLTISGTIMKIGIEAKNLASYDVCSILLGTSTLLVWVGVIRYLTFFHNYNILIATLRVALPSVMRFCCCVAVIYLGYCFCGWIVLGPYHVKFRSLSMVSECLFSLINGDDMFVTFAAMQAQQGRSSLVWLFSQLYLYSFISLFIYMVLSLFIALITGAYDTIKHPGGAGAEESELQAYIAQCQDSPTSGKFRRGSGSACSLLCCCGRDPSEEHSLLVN
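Agonist activity was taken from a 110 s kinetic Ca2+ dye read on the FDSS after pinning compounds onto TRPML1-DL cells. The cells were seeded at 1,500/well with Tet inducer, incubated about 16 h, then dye-loaded at room temperature.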
TRPML1 blocker: qHTS for Inhibitors of the Human Mucolipin Transient Receptor Potential 1 (TRPML1); TRPML1-inducible cells, Ca2+ dye fluorescence, FDSS; active compounds read low; inhibition of EC80 agonist-evoked calcium signal; AID 624415, 2012; activity change, negative = inhibition, % (test concentration not listed); 0.02% of 390,000 active; in the data active means activity change below about -50%; inconclusive means between about -30% and that limit;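 further: stimulus is agonist 54-4 at its EC80 concentration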
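Tet-induced TRPML1-DL cells loaded with Ca8 no-wash calcium dye were read kinetically on FDSS. Compound addition was followed by EC80 agonist 54-4 (4 uM final); inhibition was read over 110 s.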
IL-2 act: qHTS of IL-2 Activators. IL-2 activation reporter assay, cell-based qHTS; stimulated with anti-CD3/CD4/CD28 beads; in transgenic mouse T cells. activation, % (series mostly up to about 46 µM). 0.065% of 360,000 active; in the data active means activation above about 50%; inconclusive means mostly about 30% to 49%
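Readout is EGFP and DsRed signal by fluorescent plate cytometry after 18 h at 37 degrees C. Transgenic mouse T cells (750/well) received compound for 60 min before bead stimulation (anti-CD3, anti-CD4, anti-CD28); memory T cells served as non-tolerant control.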
PKM2 activator: qHTS Assay for Activators of Human Muscle isoform 2 Pyruvate Kinase; Pyruvate kinase PKM (Homo sapiens), P14618; purified PKM2, Kinase-Glo ATP luminescence, activation; response scale: 0% is enzyme alone, no compound; Potency, µM (series often up to 57.5 µM), actives largely listed as activators; 0.34% of 260,000 active; further: nearly all actives have a fitted effect of over 55% in size
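hPK-M2, >95% pure; 0.1 mM ADP / 0.5 mM PEP final; imidazole pH7.2 buffer w/ 7 mM MgCl2, 50 mM KCl; 1 h RT; Kinase-Glo lum. Intermediate enzyme activity for dual inhibitor/activator qHTS.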
BRCA1 expr up: qHTS Assay to Identify Small Molecule Activators of BRCA1 Expression. MCF7-BRCA1-FFLuc reporter, luminescence, 48 h; response scale: scaled: vehicle 0%, 10 µM genistein 100%. Potency, µM (top dose mostly 46.1 µM), actives largely listed as activators. 1.1% of 380,000 active; further: nearly all actives have a fitted effect of over 80% in size
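48 h compound treatment of MCF7-BRCA1-FFLuc cells (phenol-red free MEM, 37 °C), then 15 min with luciferase substrate and luminescence imaging.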
Numbers stand for hits; n = inactive; u = inconclusive; x = no result shown. Unless noted, the call rests on the fitted dose curve; in most records, active means well fitted activation curve with a large enough effect; inconclusive means small, poorly fitted or top-dose-only effect; inactive means no such curve, though single readings can be large or run the other way.

SMILES	PTAP TSG101 blk	TRPML1 agonist	TRPML1 blocker	IL-2 act	PKM2 activator	BRCA1 expr up
CCSc1nnc(NC(=O)c2cc3c(s2)CCCC3)s1	n	n	n	n	n	7.9µM
c1ccc(CSc2ccc(-c3ccco3)nn2)cc1	n	n	n	n	n	3.2µM
CN(C)CCCN=c1cc(-c2ccccc2)oc2ccc(Cl)cc12	n	n	n	n	n	11µM
CC(C)(C)c1ccc(S(=O)(=O)CCc2ccccn2)cc1	n	n	n	n	n	14.1µM
CC(C)(CNC(=O)c1ccc(-c2ccccc2Cl)o1)N1CCOCC1	n	n	n	n	x	10µM
O=S(=O)(c1ccc(-c2nc3ccccc3s2)cc1)N1CCCC1	n	n	n	n	n	2.5µM
O=C(Nc1ccc(NC(=O)C2CC2)cc1)c1ccco1	n	n	n	n	x	3.2µM
O=C(Cc1ccc(Cl)cc1)NO	x	n	x	x	x	n
Cc1cc(N2CCOCC2)nc2ccc(Cl)cc12	n	n	n	n	x	7.94µM
CC1CCc2c(nc3sc4c(c3c2N)CCCC4)C1 (stereo not given)	n	n	n	n	n	2.82µM
COc1ccc2c(c1OC)C(=O)N1c3ccccc3SC21 (stereo not given)	n	n	n	n	n	5.01µM
CNC(=O)c1cc(-c2cccs2)on1	x	n	x	x	x	n
CC(C)(O)C#Cc1ccc(C(=O)NC2CCCCC2)s1	n	n	n	n	n	11µM
O=[N+]([O-])c1ccccc1/C=C/C=N/N1CCCCC1	n	n	n	n	n	2.82µM
COc1cc2c(cc1OC)CN(c1ccc(-c3ccccc3OC)nn1)CC2	n	n	n	n	n	n
Cc1ccc(NCc2nc3ccccc3n2C)cc1	n	n	n	n	n	n
COc1ccc2cnn(-c3ccc(C)cc3)c(=O)c2c1OC	n	n	n	n	n	4.47µM
Cc1ccc(O)c(C(=O)c2cc(C#N)c(=O)n(-c3nccs3)c2)c1	u	63	n	n	n	n
O=C(O)Cc1ccc2sc(-c3ccccc3)nc2c1	n	n	n	n	n	n
Cc1nc(-n2nc(C)c(Cc3ccc(Cl)cc3)c2C)sc1C(=O)N1CCC(C)CC1	x	n	n	x	x	x
CN(C)/C=C1\N=C(c2ccc3c(c2)OCO3)OC1=O	n	n	n	n	n	7.94µM
O=C(C1CCN(Cc2nc(-c3ccc(Cl)cc3)no2)CC1)N1CCOCC1	n	n	n	n	n	n
c1coc(CNc2nc3ccccc3s2)c1	n	n	n	n	x	3.2µM
Cc1ccc(C2=N/C(=C/N3CCOCC3)C(=O)O2)cc1	n	n	n	n	n	8.91µM
Cc1ccc(SC[C@H](Cc2ccccc2)N2CC[C@@H](C(C)(C)C)CCC2=O)cc1	x	n	x	x	x	x
SMILES	PTAP TSG101 blk	TRPML1 agonist	TRPML1 blocker	IL-2 act	PKM2 activator	BRCA1 expr up
COc1cc2c(NC3CCN(C(C)C)CC3)nc(N3CCCN(C)CC3)nc2cc1OCCCN(C)C	x	n	x	x	x	n
Cc1occc1C(=O)NC1CCCCCCC1	n	n	n	n	n	14µM
Cc1ccc(-n2nnnc2SCn2nnc3ccccc3c2=O)c(C)c1	n	n	n	n	16µM	n
O=C(CN1CCN(C2CCCCC2)C(=O)C1=O)Nc1ccc(Cl)cc1	x	n	n	x	x	x
O=[N+]([O-])c1ccc2c(c1)ncn2CCc1ccccc1	n	n	n	n	7.1µM	n
O=C(Cn1nnc2ccccc21)Nc1ccc([N+](=O)[O-])cc1	n	n	n	n	n	n
C=CCc1cccc(CNc2nc3ccccc3n2C)c1O	n	n	n	n	32µM	n
COc1ccc(C(=O)C[n+]2cc(Br)cc(Br)c2)cc1	x	n	x	x	x	x
Cc1ccccc1OCCSc1nc(C)c(Cc2ccccc2)c(=O)[nH]1	x	n	n	x	x	x
Cc1ccc(NC(=O)c2ccc(OC(=O)COc3cccc(Cl)c3)cc2)cc1	n	n	n	n	n	3.55µM
Cn1cc(C=O)c2cc(F)ccc21	n	n	n	n	n	n
CCCCc1ccc(C(=O)COC(=O)c2ccc3nc(C)c(C)nc3c2)cc1	x	n	x	x	x	n
CCSc1nnc(NC(=O)c2ccccc2C)s1	n	n	n	n	n	10µM
Oc1c(C(c2ccccc2)N2CCOCC2)sc2nc(-c3ccco3)nn12 (stereo not given)	x	n	n	x	x	x
Fc1ccccc1COc1ccc(/C=N/n2cnnc2)cc1	n	n	n	n	u	10µM
Cc1ccc(C)c(NC(=O)Nc2ccc3c(c2)OCO3)c1	n	n	n	n	n	n
CCCc1cc2c(n1CCc1ccc(Cl)cc1)C(C)C1CN(C(=O)c3ccccc3)C(C)(C(=O)OC)C21 (stereo not given)	x	x	x	x	n	x
Cc1nc2ccccc2nc1-c1csc(-c2ccccc2)n1	x	n	x	x	x	u
CCOC(=O)c1cc2c(=O)c3ccccc3oc2nc1C	n	n	n	n	x	n
O=C(Cn1cnc2ccccc2c1=O)c1ccc(Cl)cc1	n	n	n	n	n	8.91µM
O=C(Nc1ccc2ncccc2c1)Nc1ccc2ncccc2c1	n	n	n	n	n	u
O=C(c1ccc2c(c1)OCCO2)N1CCN(c2nc(-c3cccs3)nc3ccccc23)CC1	x	n	x	x	x	n
Cc1ccc(/C=C/C(=O)N2CCN(S(=O)(=O)c3ccc(C)c(C)c3)CC2)o1	n	n	n	n	u	n
Cc1c(O)nc(SCC(=O)Nc2ccc(Cl)cc2Cl)n(-c2ccc(F)cc2)c1=O	x	n	n	x	x	x
N/C(Cc1cccs1)=N\OC(=O)COc1ccccc1Cl	n	n	n	n	n	12.6µM
SMILES	PTAP TSG101 blk	TRPML1 agonist	TRPML1 blocker	IL-2 act	PKM2 activator	BRCA1 expr up
Cn1c(NCc2ccc(Cl)cc2)nc2ccccc21	n	n	n	n	n	4.5µM
Cc1ccccc1OCc1ccc(-c2nc(C#N)c(N3CCN(c4cccc(Cl)c4)CC3)o2)o1	x	n	n	x	x	x
Cc1ccc2c(=O)c(C(=O)NCc3cccs3)c[nH]c2c1	n	n	n	n	n	11µM
Cc1ccc(Cl)cc1NC(c1ccc(F)cc1)c1nnc(-c2ccccc2)o1 (stereo not given)	x	n	n	x	x	x
COc1ccc(CC(=O)Nc2c(C(=O)Nc3ccc(F)cc3)oc3ccccc23)cc1OC	x	n	n	x	x	n
O=C(CCc1ccccc1)Nc1ccc2ccccc2n1	n	n	n	n	n	7.08µM
